Assay results published in PubChem BioAssay (Tox21).
Results filed as inconclusive are left out. Calls of active or inactive are those of the source. Unless noted, calls follow the shape of the dose curve; as a rule, active = well fitted curve in the direction sought with a large enough effect in the repeat runs; inconclusive = weak or mixed curves; inactive = no such curve, though single readings can be large; an effect the other way counts as inactive or inconclusive.

Key:
[1] = qHTS assay to identify small molecule agonists of the vitamin D receptor (VDR) signaling pathway - cell viability counter screen (AID 743224); also: nearly all actives have a fitted effect of over 50% in size
Method in brief: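 VDR-bla cells were preincubated 4 h at 37C/5% CO2, then exposed to compounds for 16 h. After the 2 h room-temperature bla FRET read, CellTiter-Glo was added to the same wells and luminescence read after 30 min.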

[2] = qHTS assay to identify small molecule antagonists of the vitamin D receptor (VDR) signaling pathway - cell viability counter screen (AID 743225); also: nearly all actives have a fitted effect of over 50% in size
Method in brief: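 Compounds were pinned onto VDR-bla HEK 293T cells together with 1-alpha,25-dihydroxyvitamin D3 at 3 nM final. After 16 h at 37C and 5% CO2 plus the reporter readout, cell viability was measured by CellTiter-Glo luminescence (30 min, room temperature).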

[3] = qHTS assay to identify small molecule agonists of the NFkB signaling pathway (AID 1159509; active = well fitted curve in the direction sought with a large enough effect in the signal ratio in the repeat runs, not every such curve was filed as active; the % refers to the signal ratio)
Method in brief: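 ME-180 NFkB-bla, 2,000 cells/well, overnight plating; cpd pinned in DMSO, 5 h 37 C; B/G FRET substrate 1.5 h RT; ex 405, em 460/530 nm.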

[4] = qHTS assay to identify small molecule agonists of the NFkB signaling pathway - cell viability counter screen (AID 1159515; calls by dose curve; also: nearly all actives have a fitted effect of over 55% in size)
Method in brief: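 NFkB-bla ME-180 cells, 2,000/well, were plated overnight at 37 C, 5% CO2, then exposed to compounds in DMSO for 5 hr. After the bla FRET read, CellTiter-Glo was added to the same wells; luminescence was read after 30 min at room temperature.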

[5] = qHTS assay to identify small molecule agonists of the endoplasmic reticulum stress response signaling pathway (AID 1159516; active = well fitted activation curve with a large enough effect in the signal ratio in the repeat runs, not every such curve was filed as active; the % refers to the signal ratio)
Method in brief: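 CellSensor ESRE-bla HeLa cells, carrying a beta-lactamase reporter driven by the ER stress response element, were plated overnight and exposed to compounds for 5 hr at 37 C. Reporter activity was read as FRET substrate fluorescence after 2 hr at room temperature.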

[6] = qHTS assay to identify small molecule agonists of the endoplasmic reticulum stress response signaling pathway - cell viability counter screen (AID 1159517; calls by dose curve; also: nearly all actives have a fitted effect of over 50% in size)
Method in brief: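 HeLa cells carrying an ESRE-driven beta-lactamase reporter receive compound for 5 hr at 37 C. Cell viability is then gauged with CellTiter-Glo by luminescence, 30 min at room temperature.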

[7] = qHTS assay to identify small molecule antagonists of the retinoid-related orphan receptor gamma (ROR-gamma) signaling pathway - cell viability counter screen (AID 1159520); also: nearly all actives have a fitted effect of over 50% in size
Method in brief: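 Cytotoxicity was read from cellular ATP (CellTiter-Glo luminescence) after 16 hr at 37 C with 1 uM doxycycline induction. The inducer was added 2 hr after compound transfer to Tet-on ROR gamma CHO cells.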

[8] = biological target: Nuclear receptor ROR-gamma (Homo sapiens) (UniProt P51449); test: qHTS assay to identify small molecule antagonists of the retinoid-related orphan receptor gamma (ROR-gamma) signaling pathway (AID 1159521)
Method in brief: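 Test compounds were applied to Tet-on RORγ CHO cells 2 h ahead of doxycycline hyclate (1 uM final). Luciferase reporter activity was quantified by luminescence after 16 h at 37 C and 5% CO2.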

[9] = qHTS assay to identify small molecule agonists of the AP-1 signaling pathway - cell viability counter screen (AID 1159525; calls by dose curve; also: nearly all actives have a fitted effect of over 55% in size)
Method in brief: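 Luminescent ATP readout (Cell Titer Glo, 30 min RT), normalised to DMSO and tetra n-octyl ammonium bromide controls. Cells were ME-180 AP-1-bla in 0.5% dialyzed FBS Opti-MEM, with a 5 h, 37 °C compound exposure.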

[10] = qHTS assay to identify small molecule agonists of the AP-1 signaling pathway (AID 1159526; calls by dose curve)
[11] = biological target: Retinoic acid receptor RXR-alpha (Homo sapiens) (UniProt P19793); test: qHTS assay to identify small molecule agonists of the RXR signaling pathway (AID 1159527; calls by dose curve; also: nearly all actives have a fitted effect of over 35% in size)
Chain of Retinoic acid receptor RXR-alpha (Homo sapiens) (P19793 whole entry, looked up): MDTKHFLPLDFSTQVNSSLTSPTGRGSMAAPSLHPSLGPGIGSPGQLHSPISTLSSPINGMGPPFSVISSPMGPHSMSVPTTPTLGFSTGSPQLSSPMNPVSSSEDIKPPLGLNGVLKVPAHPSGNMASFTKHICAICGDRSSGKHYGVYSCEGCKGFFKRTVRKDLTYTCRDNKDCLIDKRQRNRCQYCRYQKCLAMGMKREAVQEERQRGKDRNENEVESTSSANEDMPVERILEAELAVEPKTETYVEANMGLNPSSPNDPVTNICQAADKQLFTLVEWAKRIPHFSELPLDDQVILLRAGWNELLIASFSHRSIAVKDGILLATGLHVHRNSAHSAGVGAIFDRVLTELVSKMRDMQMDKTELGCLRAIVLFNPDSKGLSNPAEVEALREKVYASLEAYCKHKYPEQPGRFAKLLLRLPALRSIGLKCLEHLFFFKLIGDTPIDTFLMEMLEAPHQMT
Method in brief: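 Using 9-cis retinoic acid as the reference agonist, chemicals were tested in HEK 293T cells […] for 16 hr; substrate loading lasted 2 hr at room temperature.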

[12] = qHTS assay to identify small molecule antagonists of the retinoid acid receptor (RAR) signaling pathway - cell viability counter screen (AID 1159551); also: nearly all actives have a fitted effect of over 35% in size
Method in brief: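 C3RL4 cells were seeded overnight at 37 C, then treated with compounds plus 1 uM (final) retinol for 6 h at 37 C. Viability was read as ATP by CellTiter-Glo luminescence after 30 min at room temperature.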

[13] = qHTS assay to identify small molecule antagonists of the retinoic acid receptor (RAR) signaling pathway (AID 1159552; also: nearly all actives have a fitted effect of over 50% in size)
Method in brief: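 Test chemicals and DMSO controls were pin-transferred onto C3RL4 cells a day after seeding; retinol (1 uM final) followed at once. Luminescent reporter output was quantified after 6 hr of co-incubation and 30 min with detection reagent.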

[14] = qHTS assay to identify small molecule agonists of the retinoic acid receptor (RAR) signaling pathway (AID 1159553); details: C3RL4 RARE luciferase reporter, agonist, 6 h; activation: at 73.3 µM (top of the series)
Method in brief: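 C3RL4 cells carrying a RARE luciferase reporter were plated overnight at 37 C, then exposed to compounds in DMSO for 6 hr at 37 C and 5% CO2. Luminescence was read 30 min after luciferase reagent addition at room temperature.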

[15] = qHTS assay to identify small molecule antagonists of the estrogen related receptor (ERR) signaling pathway from Tox21 library - cell viability counter screen (AID 1224834); also: nearly all actives have a fitted effect of over 30% in size
Method in brief: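 ERR reporter cells were plated 6 h before compound addition, then exposed to test compounds in DMSO for 17.5 h at 37 C. Viability was read as CellTiter-Fluor fluorescence after a 30-minute incubation at 37 C.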

[16] = biological target: Luciferin 4-monooxygenase (Photinus pyralis) (UniProt P08659); test: qHTS assay to identify small molecule inhibitors of firefly luciferase (AID 1224835); also: nearly all actives have a fitted effect of over 25% in size
Chain of Luciferin 4-monooxygenase (Photinus pyralis) (P08659 whole entry, looked up): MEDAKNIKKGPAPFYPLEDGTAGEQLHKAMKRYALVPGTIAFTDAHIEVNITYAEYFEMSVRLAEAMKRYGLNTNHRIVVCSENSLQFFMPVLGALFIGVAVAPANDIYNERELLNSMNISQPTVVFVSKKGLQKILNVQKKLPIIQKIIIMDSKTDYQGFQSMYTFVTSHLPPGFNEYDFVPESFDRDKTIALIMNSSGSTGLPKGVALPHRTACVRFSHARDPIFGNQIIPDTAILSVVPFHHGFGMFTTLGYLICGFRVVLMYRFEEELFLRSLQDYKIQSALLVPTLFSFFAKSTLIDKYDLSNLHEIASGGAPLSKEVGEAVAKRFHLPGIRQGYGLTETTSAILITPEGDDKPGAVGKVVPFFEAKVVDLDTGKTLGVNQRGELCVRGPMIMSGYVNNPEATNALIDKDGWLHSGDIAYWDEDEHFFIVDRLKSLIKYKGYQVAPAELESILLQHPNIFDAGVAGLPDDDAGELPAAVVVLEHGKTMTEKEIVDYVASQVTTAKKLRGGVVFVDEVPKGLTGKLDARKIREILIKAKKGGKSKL
Method in brief: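 Inhibition of purified Photinus luciferase is measured by luminescence. Substrate levels (D-luciferin, ATP) sit at their KM values. Each compound is tested in a concentration series.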

[17] = qHTS assay to identify small molecule antagonists of the constitutive androstane receptor (CAR) signaling pathway - cell viability counter screen (AID 1224837); also: nearly all actives have a fitted effect of over 45% in size
Method in brief: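 HepG2 cells stably expressing hCAR and a CYP2B6-2.2kb reporter were plated and pre-incubated 4 hr at 37 C/5% CO2, then given compounds at 15 concentrations plus 50 nM CITCO (final). After 23 hr, viability was read by CellTiter-Fluor fluorescence.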

[18] = qHTS assay to identify small molecule agonists of the RXR signaling pathway - cell viability counter screen (AID 1159529); also: nearly all actives have a fitted effect of over 50% in size
Method in brief: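 Compounds dissolved in DMSO were pinned onto HEK 293T cells carrying a beta-lactamase reporter under RXR-alpha control and incubated 16 hr. Cytotoxicity was then quantified by CellTiter-Glo luminescence.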

[19] = qHTS assay to identify small molecule agonists of the constitutive androstane receptor (CAR) signaling pathway - cell viability counter screen (AID 1224836); also: nearly all actives have a fitted effect of over 45% in size
Method in brief: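 23 h treatment, 37 C, 5% CO2. Cell line: HepG2 stably expressing hCAR with a CYP2B6-2.2kb construct. Co-treatment: PK11195, 0.75 uM final. Read-out: CellTiter-Fluor fluorescence intensity.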

[20] = biological target: Nuclear receptor subfamily 1 group I member 3 (Homo sapiens) (UniProt Q14994); test: qHTS assay to identify small molecule antagonists of the constitutive androstane receptor (CAR) signaling pathway (AID 1224838); also: nearly all actives have a fitted effect of over 40% in size
Chain of Nuclear receptor subfamily 1 group I member 3 (Homo sapiens) (Q14994 whole entry, looked up): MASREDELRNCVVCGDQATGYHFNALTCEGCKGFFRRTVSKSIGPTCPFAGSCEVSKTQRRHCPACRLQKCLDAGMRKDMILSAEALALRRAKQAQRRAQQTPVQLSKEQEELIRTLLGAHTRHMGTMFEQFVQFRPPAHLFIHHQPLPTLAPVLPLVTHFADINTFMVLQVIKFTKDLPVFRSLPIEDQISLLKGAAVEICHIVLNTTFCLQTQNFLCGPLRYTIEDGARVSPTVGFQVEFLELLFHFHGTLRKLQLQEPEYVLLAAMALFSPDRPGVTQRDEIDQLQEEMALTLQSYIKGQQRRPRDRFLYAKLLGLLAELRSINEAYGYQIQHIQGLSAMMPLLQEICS
Method in brief: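 HepG2 cells stably co-transfected with hCAR and a CYP2B6-2.2kb luciferase reporter were seeded 4 h before compound addition at 15 concentrations. Cells were stimulated with 50 nM CITCO (final) for 24 h at 37 C; luciferase luminescence was then read.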

Measured: Potency

CC1(N)CCC(C(C)(C)N)CC1 (stereo not drawn)
not listed: [18] | [19] | [20]
inactive: all other assays above

CCCO
not listed: [15] | [19] | [20]
inactive: all other assays above

N#CCCOCCOCCC#N
not listed: [8] | [20]
inactive: all other assays above

CCCCCCCC/C=C\CCCCCCCC(=O)OC[C@@H](O)[C@H]1OC[C@H](O)[C@H]1O
not listed: [2] | [18] | [20]
inactive: all other assays above

NCCc1ccn[nH]1
not listed: [1] | [18] | [19] | [20]
inactive: all other assays above

OC(CCN1CCCCC1)(c1ccccc1)c1ccccc1
not listed: [1] | [15] | [17] | [20]
inactive: all other assays above

c1ccc(CNc2ncnc3nc[nH]c23)cc1
not listed: [15] | [17] | [19] | [20]
inactive: all other assays above

COc1cccc2sc(N)nc12
not listed: [8]
inactive: all other assays above

CC(C)C(=O)Nc1cccc(C(F)(F)F)c1
not listed: [1] | [16] | [18]
inactive: all other assays above
